Measurements taken from PubChem BioAssay (Tox21).
Results filed as inconclusive are left out. Active and inactive are the calls of the source. Unless noted, the call rests on the fitted dose curve; in most records, active means well fitted curve in the direction sought with a large enough effect in the repeat runs; inconclusive means weak or mixed curves; inactive means no such curve, though single readings can be large; an effect the other way counts as inactive or inconclusive.

Key:
[1] = qHTS assay to identify small molecule agonists of the vitamin D receptor (VDR) signaling pathway - cell viability counter screen (AID 743224); further: series mostly up to about 63 µM; nearly all actives have a fitted effect of over 50% in size
Summary of the method: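 Cells: VDR-bla, 2,000/well, settled 4 h. Treatment: compounds in DMSO, 16 h, 37C/5% CO2. Readout: CellTiter-Glo luminescence after 30 min RT.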

[2] = qHTS assay to identify small molecule agonists of the NFkB signaling pathway (AID 1159509; active means well fitted curve in the direction sought with a large enough effect in the signal ratio in the repeat runs, not every such curve was filed as active; the % refers to the signal ratio; further: series mostly up to about 61 µM)
Summary of the method: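 Pathway activation was measured in ME-180 cells stably expressing beta-lactamase under NF-kB response element control. Substrate cleavage was read as the 460/530 nm emission shift after 5 hr compound incubation.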

[3] = qHTS assay to identify small molecule agonists of the NFkB signaling pathway - cell viability counter screen (AID 1159515; calls by dose curve; further: series mostly up to about 61 µM; nearly all actives have a fitted effect of over 55% in size)
Summary of the method: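 Cells are seeded (2,000 NFkB-bla ME-180 per well), rested overnight, and dosed with DMSO-dissolved compounds for 5 hr at 37 C. Viability is then read by CellTiter-Glo luminescence after 30 min at room temperature.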

[4] = qHTS assay to identify small molecule agonists of the endoplasmic reticulum stress response signaling pathway (AID 1159516; active means well fitted activation curve with a large enough effect in the signal ratio in the repeat runs, not every such curve was filed as active; the % refers to the signal ratio)
Summary of the method: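 Cells are seeded at 1,500 per well and incubated overnight. Compounds in DMSO are added for 5 hr at 37 C, then beta-lactamase FRET substrate for 2 hr at room temperature, and fluorescence at 460 and 530 nm is measured.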

[5] = qHTS assay to identify small molecule agonists of the endoplasmic reticulum stress response signaling pathway - cell viability counter screen (AID 1159517; calls by dose curve;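 further: HeLa cells carrying an ER stress response element beta-lactamase reporter; series mostly up to about 61 µM; nearly all actives have a fitted effect of over 50% in size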)
Summary of the method: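 ESRE-bla HeLa cells (1,500/well) were plated overnight at 37 C and exposed to compounds for 5 hr. After the 2 hr beta-lactamase substrate read, CellTiter-Glo went into the same wells, and luminescence was read after 30 min at room temperature.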

[6] = qHTS assay to identify small molecule antagonists of the retinoid-related orphan receptor gamma (ROR-gamma) signaling pathway - cell viability counter screen (AID 1159520); further: nearly all actives have a fitted effect of over 50% in size
Summary of the method: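 Cytotoxicity was read from cellular ATP (CellTiter-Glo luminescence) after 16 hr at 37 C with 1 uM doxycycline induction. The inducer was added 2 hr after compound transfer to Tet-on ROR gamma CHO cells.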

[7] = molecular target: Nuclear receptor ROR-gamma (Homo sapiens) (UniProt P51449); assay: qHTS assay to identify small molecule antagonists of the retinoid-related orphan receptor gamma (ROR-gamma) signaling pathway (AID 1159521; further: top concentration of the series differs between compounds; nearly all actives have a fitted effect of over 50% in size)
Summary of the method: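 Antagonist read-out: drop in luminescence (ONE-Glo) from an RORE-LUC reporter in CHO cells with doxycycline-inducible ROR-gamma; 2 hr compound pretreatment, 1 uM doxycycline, 16 hr incubation at 37 C.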

[8] = qHTS assay to identify small molecule agonists of the AP-1 signaling pathway - cell viability counter screen (AID 1159525; calls by dose curve; further: nearly all actives have a fitted effect of over 55% in size)
Summary of the method: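 Intracellular ATP by Cell Titer Glo luminescence (30 min, RT) in the same ME-180 AP-1-bla wells after the 5 h compound exposure at 37 °C. Normalised to tetra n-octyl ammonium bromide and DMSO controls.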

[9] = qHTS assay to identify small molecule agonists of the AP-1 signaling pathway (AID 1159526; calls by dose curve)
[10] = molecular target: Retinoic acid receptor RXR-alpha (Homo sapiens) (UniProt P19793); assay: qHTS assay to identify small molecule agonists of the RXR signaling pathway (AID 1159527; calls by dose curve; further: nearly all actives have a fitted effect of over 35% in size; further: potency means the concentration at half of the fitted maximal effect)
Chain of Retinoic acid receptor RXR-alpha (Homo sapiens) (P19793 whole entry, looked up): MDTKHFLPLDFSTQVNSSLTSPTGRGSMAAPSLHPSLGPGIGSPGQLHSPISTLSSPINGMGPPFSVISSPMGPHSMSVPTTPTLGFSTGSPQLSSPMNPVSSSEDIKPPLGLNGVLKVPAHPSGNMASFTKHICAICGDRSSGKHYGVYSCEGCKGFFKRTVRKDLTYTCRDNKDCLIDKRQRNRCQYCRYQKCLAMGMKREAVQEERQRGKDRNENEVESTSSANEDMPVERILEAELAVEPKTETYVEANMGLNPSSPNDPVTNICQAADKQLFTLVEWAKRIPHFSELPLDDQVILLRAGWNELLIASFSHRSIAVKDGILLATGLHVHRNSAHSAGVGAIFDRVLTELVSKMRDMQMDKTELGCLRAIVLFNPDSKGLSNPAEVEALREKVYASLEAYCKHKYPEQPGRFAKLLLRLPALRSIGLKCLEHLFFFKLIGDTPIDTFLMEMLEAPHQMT
Summary of the method: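 Agonist-mode beta-lactamase reporter assay: HEK 293T RXR-alpha-UAS-bla cells treated 16 hr at 37 C with compounds, 9-cis retinoic acid as positive control. LiveBLAzer FRET substrate, 405 nm excitation, 460/530 nm emission.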

[11] = qHTS assay to identify small molecule agonists of the RXR signaling pathway - cell viability counter screen (AID 1159529)
Summary of the method: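 CellTiter-Glo luminescence gave viability in the wells also read for beta-lactamase. Cells (RXR-alpha-UAS-bla HEK 293T, 2% charcoal-stripped FBS medium) had 5 hr plating, then 16 hr compound exposure at 37 C; tetraoctyl ammonium bromide served as positive control.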

[12] = qHTS assay to identify small molecule antagonists of the retinoid acid receptor (RAR) signaling pathway - cell viability counter screen (AID 1159551); further: nearly all actives have a fitted effect of over 35% in size
Summary of the method: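 Cells (C3RL4) are plated, incubated overnight, dosed with compound in DMSO, then given retinol at 1 uM final. After 6 h at 37 C, CellTiter-Glo is added and luminescence read following 30 min at room temperature.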

[13] = qHTS assay to identify small molecule antagonists of the retinoic acid receptor (RAR) signaling pathway (AID 1159552; further: nearly all actives have a fitted effect of over 50% in size)
Summary of the method: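 Luminescent RARE reporter read-out in C3RL4 cells: 6 hr co-treatment at 37 C of test compounds with retinol at 1 uM final. Cells plated overnight beforehand; luciferase reagent incubated 30 min at room temperature before reading.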

[14] = qHTS assay to identify small molecule agonists of the retinoic acid receptor (RAR) signaling pathway (AID 1159553); further: potency means the concentration at half of the fitted maximal effect
Summary of the method: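 Seed C3RL4 reporter cells at 1,000 per well and incubate overnight at 37 C. Add compounds in DMSO, incubate 6 hr. Add luciferase reagent, wait 30 min at room temperature, read luminescence.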

[15] = qHTS assay to identify small molecule antagonists of the estrogen related receptor (ERR) signaling pathway from Tox21 library - cell viability counter screen (AID 1224834); further: nearly all actives have a fitted effect of over 30% in size
Summary of the method: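 ERR cells, 2,000/well; 6 h settle at 37 C/5% CO2; pin-tool compound transfer in DMSO; 17.5 h at 37 C; CellTiter-Fluor, 30 min; fluorescence intensity.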

[16] = molecular target: Luciferin 4-monooxygenase (Photinus pyralis) (UniProt P08659); assay: qHTS assay to identify small molecule inhibitors of firefly luciferase (AID 1224835); further: nearly all actives have a fitted effect of over 25% in size; further: potency means the concentration at half of the fitted maximal effect
Chain of Luciferin 4-monooxygenase (Photinus pyralis) (P08659 whole entry, looked up): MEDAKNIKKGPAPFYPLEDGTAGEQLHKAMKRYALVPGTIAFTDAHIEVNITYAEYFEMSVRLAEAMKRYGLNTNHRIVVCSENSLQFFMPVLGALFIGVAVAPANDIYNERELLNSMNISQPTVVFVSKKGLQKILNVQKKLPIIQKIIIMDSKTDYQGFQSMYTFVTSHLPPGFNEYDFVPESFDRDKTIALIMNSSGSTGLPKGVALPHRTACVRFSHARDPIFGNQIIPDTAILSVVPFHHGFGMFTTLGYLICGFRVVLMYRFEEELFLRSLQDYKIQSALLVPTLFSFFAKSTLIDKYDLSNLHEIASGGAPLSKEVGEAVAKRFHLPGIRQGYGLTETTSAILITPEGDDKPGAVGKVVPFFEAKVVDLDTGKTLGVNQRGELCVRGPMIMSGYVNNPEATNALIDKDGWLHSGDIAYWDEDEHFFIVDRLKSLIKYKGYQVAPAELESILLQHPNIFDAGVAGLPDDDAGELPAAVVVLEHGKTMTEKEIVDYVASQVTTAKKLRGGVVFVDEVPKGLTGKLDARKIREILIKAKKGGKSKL
Summary of the method: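 Inhibition of purified Photinus luciferase is measured by luminescence. Substrate levels (D-luciferin, ATP) sit at their KM values. Each compound is tested in a concentration series.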

[17] = qHTS assay to identify small molecule agonists of the constitutive androstane receptor (CAR) signaling pathway - cell viability counter screen (AID 1224836); further: series mostly up to about 92 µM; nearly all actives have a fitted effect of over 45% in size
Summary of the method: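 Cell viability multiplexed with the CAR agonist screen: CellTiter-Fluor fluorescence after 23 hr at 37 C. HepG2-CYP2B6-hCAR cells got compounds at 15 concentrations with PK11195 at 0.75 uM final.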

[18] = qHTS assay to identify small molecule antagonists of the constitutive androstane receptor (CAR) signaling pathway - cell viability counter screen (AID 1224837); further: series mostly up to about 92 µM; nearly all actives have a fitted effect of over 45% in size
Summary of the method: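 Viability was measured with CellTiter-Fluor in a HepG2 line carrying stably transfected hCAR and a CYP2B6-2.2kb construct. Cells were exposed for 23 hr at 37 C to 15 compound concentrations with 50 nM CITCO as agonist.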

[19] = molecular target: Nuclear receptor subfamily 1 group I member 3 (Homo sapiens) (UniProt Q14994); assay: qHTS assay to identify small molecule antagonists of the constitutive androstane receptor (CAR) signaling pathway (AID 1224838);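 further: HepG2 cells stably expressing hCAR with CYP2B6 luciferase reporter stimulated by CITCO; nearly all actives have a fitted effect of over 40% in size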
Chain of Nuclear receptor subfamily 1 group I member 3 (Homo sapiens) (Q14994 whole entry, looked up): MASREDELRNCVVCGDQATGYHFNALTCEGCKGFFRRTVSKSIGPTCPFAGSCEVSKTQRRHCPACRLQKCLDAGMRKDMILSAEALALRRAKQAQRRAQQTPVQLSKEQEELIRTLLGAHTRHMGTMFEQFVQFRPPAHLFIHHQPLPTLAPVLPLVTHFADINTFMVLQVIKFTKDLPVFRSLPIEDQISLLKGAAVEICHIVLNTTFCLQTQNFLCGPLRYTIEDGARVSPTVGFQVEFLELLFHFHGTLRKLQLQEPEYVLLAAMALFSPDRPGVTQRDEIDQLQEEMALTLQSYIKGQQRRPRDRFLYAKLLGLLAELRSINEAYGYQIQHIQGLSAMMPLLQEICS
Summary of the method: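 Antagonist mode used CITCO at a final 50 nM to activate CAR in human hepatoma HepG2 cells carrying stable hCAR and a 2.2 kb CYP2B6 promoter-luciferase construct. Compounds were tested at 15 concentrations over 24 h, with luminescence as the end point.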

[20] = qHTS assay to identify small molecule antagonists of the vitamin D receptor (VDR) signaling pathway - cell viability counter screen (AID 743225); further: nearly all actives have a fitted effect of over 50% in size
Summary of the method: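 Cytotoxicity counter screen read by CellTiter-Glo luminescence (30 min, room temperature) in the same wells as the VDR-bla antagonist readout. HEK 293T VDR-UAS-bla cells had 16 h at 37C with compound and 3 nM (final) 1-alpha,25-dihydroxyvitamin D3, then 2 h with FRET substrate.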

Measured: Potency

CCCCCCCCCCOC(C)=O
not listed: [20]
inactive: all other assays above

CCCCCCCCCCCCCBr
not listed: [20]
inactive: all other assays above

CCO[Si](CC)(OCC)OCC
not listed: [20]
inactive: all other assays above

O=C(Cn1ccnc1[N+](=O)[O-])NCc1ccccc1
not listed: [20]
inactive: all other assays above

Cn1nnc2c(C(N)=O)ncn2c1=O
inactive: all assays above

COC(=O)c1cc(Cl)cc(Cl)c1
inactive: all assays above

COC(=O)c1ccccc1C(=O)O
active: [10] 21.9 µM
not listed: [1] | [20]
inactive: all other assays above

c1ccc2c(CC3=NCCN3)cccc2c1
inactive: all assays above

CC(C)(C)NC[C@H](O)COc1cccc2c1CCCC2=O
inactive: all assays above

Cc1c(Cl)cccc1Cl
inactive: all assays above

COC(=O)/C=C\C(=O)O
not listed: [20]
inactive: all other assays above

CC(C)CCOC(=O)c1ccccc1
active: [16] 71 µM
inactive: all other assays above

NCCOCCN
not listed: [20]
inactive: all other assays above

CCO
inactive: all assays above

Cn1c(=O)c2[nH]c(Br)nc2n(C)c1=O
not listed: [20]
inactive: all other assays above

O=NN(CCCl)C(=O)NC1CCCCC1
inactive: all assays above

CCCCOC(=O)C(C)O (stereo unspecified)
inactive: all assays above

CCCCC1CCC(O)CC1 (stereo unspecified)
not listed: [20]
inactive: all other assays above

CC1(C)Oc2ccc(C#N)cc2[C@@H](N2CCCC2=O)[C@@H]1O
inactive: all assays above

CCCCCc1cccc(=O)o1
not listed: [20]
inactive: all other assays above

O=C(CN1CCNCC1)NC1CCCCC1
not listed: [20]
inactive: all other assays above

COCCc1ccccn1
inactive: all assays above

O=C1CCC(=O)N1Cl
not listed: [20]
inactive: all other assays above

OCC(O)CN1CCN(c2ccccc2)CC1 (stereo unspecified)
not listed: [1] | [20]
inactive: all other assays above

Nc1nnnn1-c1ccccc1
inactive: all assays above

Cn1c(=O)c2c(ncn2CCO)n(C)c1=O
not listed: [20]
inactive: all other assays above

CCC(C)C(C)=O (stereo unspecified)
not listed: [20]
inactive: all other assays above

C[C@@H](O)C(=O)O
inactive: all assays above

C/C=C(\C)C(=O)OCCc1ccccc1
active: [14] 27.3 µM | [16] 7.1 µM
not listed: [20]
inactive: all other assays above

COC(=O)c1cccc(Cl)c1
not listed: [20]
inactive: all other assays above
